Experiment [1] in a line: TOX21_p53_BLA_p5_viability: Viability Assessment in the Tox21 HCT-116 p53 Agonism Beta-lactamase Assay, Phase 5 (AID 2283600). The procedure, abridged:
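After the 460/530 nm beta-lactamase measurement, the wells received an ATP-detection luciferase reagent; signal was read 30 min later at RT. Compound treatment lasted 16 h on cells pre-incubated 5 h post-seeding.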

A short description of experiment [2]: Tanguay_ZF_120hpf_MORT_legacy: (Legacy) Oregon State University Tanguay Lab 120 Hour Post-fertilization zebrafish Assay for Mortality (AID 2283633).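 As to AC50: fitted as increase in binary mortality versus DMSO negative control.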 The method in brief:
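Static waterborne exposure from 6 to 120 hpf at 28C of single dechorionated wild-type (5D) embryos per well, 0.64% DMSO final. Death recorded present/absent by brightfield at 24 and 120 hpf.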

Experiment [3] in a line: Tanguay_ZF_120hpf_YSE_legacy: (Legacy) Oregon State University Tanguay Lab 120 Hour Post-fertilization zebrafish Assay for Yolk Sac Edema (AID 2283634). The procedure, abridged: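 Presence or absence of yolk sac edema was recorded at 120 hpf in surviving larvae. These were wild-type Tropical 5D embryos, chorion removed at 4 hpf, held in static exposure at 28C from 6 hpf with 0.64% DMSO vehicle.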

Experiment [4] is described as follows: Tanguay_ZF_120hpf_EYE_legacy: (Legacy) Oregon State University Tanguay Lab 120 Hour Post-fertilization zebrafish Assay for Eye Malformation (AID 2283636).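 Also: binary presence or absence of eye malformation scored by brightfield in 120 hpf larvae.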 The procedure, abridged:
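Dechorionated wild-type Tropical 5D zebrafish embryos were exposed statically from 6 hpf, one per well, to 120 hpf at 28C in sealed, foil-covered plates with 0.64% DMSO. Eye malformation was scored present/absent by brightfield microscopy against DMSO controls.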

Experiment [5] in a line: Tanguay_ZF_120hpf_SNOU_legacy: (Legacy) Oregon State University Tanguay Lab 120 Hour Post-fertilization zebrafish Assay for Snout Malformation (AID 2283637). The method in brief:
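Tropical 5D wild-type zebrafish embryos, dechorionated with pronase at 4 hpf, were exposed singly from 6 hpf to 120 hpf statically at 28C in 0.64% DMSO. Snout malformation was scored present/absent by brightfield microscopy, fitted against DMSO.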

A short description of experiment [6]: Tanguay_ZF_120hpf_JAW_legacy: (Legacy) Oregon State University Tanguay Lab 120 Hour Post-fertilization zebrafish Assay for Jaw Malformation (AID 2283638). The procedure, abridged: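 Binary jaw-malformation call at 120 hpf by brightfield microscopy. Embryos (Tropical 5D strain, chorion removed at 4 hpf) were dosed statically at 6 hpf, one per well, at 28C with 0.64% DMSO. Embryos that died were not scored.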

Experiment [7] in a line: Tanguay_ZF_120hpf_OTIC_legacy: (Legacy) Oregon State University Tanguay Lab 120 Hour Post-fertilization zebrafish Assay for Otic Vesicle Malformation (AID 2283639). The procedure, abridged:
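Tropical 5D wild-type zebrafish embryos statically exposed in 0.64% DMSO at 28C until 120 hpf; 5uM trimethyltin chloride as positive control. Otic vesicle malformation scored present/absent by brightfield; dead embryos not scored; gain fitted versus DMSO.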

The nature of experiment [8]: Tanguay_ZF_120hpf_PE_legacy: (Legacy) Oregon State University Tanguay Lab 120 Hour Post-fertilization zebrafish Assay for Pericardial Edema (AID 2283640). The method in brief:
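Scoring was binary, by brightfield microscopy at 120 hpf, and skipped where mortality occurred. Wild-type embryos were kept under sealed, foil-covered static exposure at 28C in 0.64% (vol/vol) DMSO.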

Experiment [9] can be described thus: Tanguay_ZF_120hpf_SOMI_legacy: (Legacy) Oregon State University Tanguay Lab 120 Hour Post-fertilization zebrafish Assay for Somite Malformation (AID 2283647). The procedure, abridged: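 Binary somite-defect scoring at 120 hpf, omitted for embryos that died, in wild-type (Tropical 5D) zebrafish with chorion removed by pronase at 4 hpf; static exposure began 6 hpf, single embryos per well, 28C, 0.64% DMSO; fitted positive versus DMSO.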

Experiment [10] is described as follows: Tanguay_ZF_120hpf_PFIN_legacy: (Legacy) Oregon State University Tanguay Lab 120 Hour Post-fertilization zebrafish Assay for Pectoral Fin Malformation (AID 2283648).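 Also: each larva judged yes or no for fin defect by brightfield with dead larvae skipped.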 The method in brief:
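Tropical 5D wild-type embryos, dechorionated with pronase at 4 hpf, were placed singly in wells at 6 hpf and statically exposed until 120 hpf at 28C, sealed and dark, with 0.64% (vol/vol) final DMSO; pectoral fin malformation scored present/absent.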

The nature of experiment [11]: Tanguay_ZF_120hpf_CFIN_legacy: (Legacy) Oregon State University Tanguay Lab 120 Hour Post-fertilization zebrafish Assay for Caudal Fin Malformation (AID 2283649). The method in brief: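 Binary brightfield scoring of caudal fin defects at 120 hpf after static, light-shielded exposure at 28C from 6 hpf. Tropical 5D embryos, chorion removed with pronase at 4 hpf, final DMSO 0.64%.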

Experiment [12] is described as follows: Tanguay_ZF_120hpf_PIG_legacy: (Legacy) Oregon State University Tanguay Lab 120 Hour Post-fertilization zebrafish Assay for Pigmentation Malformation (AID 2283650). The procedure, abridged: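 Tropical 5D wild-type zebrafish embryos, dechorionated with pronase at 4 hpf, were exposed singly from 6 hpf to 120 hpf statically at 28C in sealed, dark plates with 0.64% DMSO; pigmentation scored present/absent by brightfield microscopy, fitted against DMSO.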

Experiment [13] can be described thus: Tanguay_ZF_120hpf_CIRC_legacy: (Legacy) Oregon State University Tanguay Lab 120 Hour Post-fertilization zebrafish Assay for Circulatory Malformation (AID 2283651). The procedure, abridged:
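Dechorionated wild-type 5D zebrafish embryos, one per well, statically exposed from 6 to 120 hpf at 28C with 0.64% DMSO; circulatory malformation scored present/absent by brightfield microscopy at 120 hpf, dead embryos excluded.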

The nature of experiment [14]: Tanguay_ZF_120hpf_SWIM_legacy: (Legacy) Oregon State University Tanguay Lab 120 Hour Post-fertilization zebrafish Assay for Swim Bladder Malformation (AID 2283654).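 Also: swim bladder malformation in each larva scored yes or no under brightfield.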 The method in brief: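 Dechorionated Tropical 5D wild-type embryos, placed singly from 6 hpf, were statically exposed at 28C to 120 hpf with 0.64% DMSO final; swim bladder malformation was scored present/absent by brightfield microscopy, gain of signal relative to DMSO controls.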

A short description of experiment [15]: Tanguay_ZF_120hpf_TRUN_legacy: (Legacy) Oregon State University Tanguay Lab 120 Hour Post-fertilization zebrafish Assay for Truncated Body (AID 2283655). The procedure, abridged: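 Binary presence/absence of truncated body is recorded at 120 hpf by brightfield, with non-mortality endpoints skipped after death. Exposure is static from 6 hpf in sealed dark plates at 28C, using dechorionated wild-type zebrafish, 0.64% DMSO.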

A short description of experiment [16]: Tanguay_ZF_120hpf_BRAI_legacy: (Legacy) Oregon State University Tanguay Lab 120 Hour Post-fertilization zebrafish Assay for Brain Malformation (AID 2283641). The method in brief: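 Binary brightfield scoring of brain malformation at 120 hpf in Tropical 5D larvae held under static exposure at 28C (0.64% v/v DMSO), non-mortality endpoints skipped if dead. Positive control: 5uM trimethyltin chloride; fit versus DMSO.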

Experiment [17] has as its target Cellular tumor antigen p53 (Homo sapiens) (UniProt P04637). In words: TOX21_p53_BLA_p5_ratio: Tox21 HCT-116 p53 Agonism Beta-lactamase Assay, Ratio, Phase 5 (AID 2283599). The procedure, abridged: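 HCT-116 cells carrying a p53-inducible beta-lactamase reporter were seeded at 4000 cells/well and dosed after 5 h with compound in DMSO (217-fold dilution). After 16 h at 37C, CCF4-AM substrate was added for 2 h, and the 460/530 nm emission ratio was scored as gain-of-signal versus DMSO.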

The target is the same in experiment [18]. In words: TOX21_p53_BLA_p4_ratio: Tox21 HCT-116 p53 Agonism Beta-lactamase Assay, Ratio, Phase 4 (AID 2283601). The procedure, abridged:
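HCT116 cells carrying an inducible beta-lactamase reporter were plated at 4000 cells/well, rested 5 h, then exposed to compounds in DMSO (217-fold dilution) for 16 h at 37C. CCF4-AM substrate was loaded 2 h at room temperature; 460/530 nm emission ratio scored gain-of-signal versus DMSO.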

Experiment [19] is described as follows: Tanguay_ZF_120hpf_AXIS_legacy: (Legacy) Oregon State University Tanguay Lab 120 Hour Post-fertilization zebrafish Assay for Body Axis Malformation (AID 2283635). The method in brief:
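Binary scoring of axis defects at 120 hpf under brightfield, fitted positive versus DMSO. Tropical 5D embryos, chorion removed by pronase at 4 hpf, were singly exposed in sealed, dark plates at 28C from 6 hpf; DMSO 0.64% final.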

Read-out in experiment [20]: solute carrier (SLC22A6), SLC22A6 (gene 9356)
In words: LTEA_HepaRG_SLC22A6: Life Technologies and Expression Analysis (LTEA) Assay for solute carrier (SLC22A6) using HepaRG (AID 2283653; active = hit-call score of the fitted dose curve at least 0.9, where 1 is the maximum; inactive = score below 0.9). The settings on record: mRNA level, 48 h; actives raise or lower the signal. The procedure, abridged:
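SLC22A6 transcript was measured by TaqMan qRT-PCR, normalized to three housekeeping genes, after 48 h duplicate exposure of HepaRG cells (100 uM top, half-log steps, 0.5% DMSO); bidirectional fit against vehicle.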

The structures appear in SMILES notation. Records with an inconclusive call do not appear. Active and inactive are the calls of the source. The calls were made as follows, unless noted: active = hit-call score of the fitted dose curve at least 0.9, where 1 is the maximum; inconclusive = response in the unintended direction; inactive = score below 0.9.

Sequence of Cellular tumor antigen p53 (Homo sapiens) (P04637 whole entry, looked up): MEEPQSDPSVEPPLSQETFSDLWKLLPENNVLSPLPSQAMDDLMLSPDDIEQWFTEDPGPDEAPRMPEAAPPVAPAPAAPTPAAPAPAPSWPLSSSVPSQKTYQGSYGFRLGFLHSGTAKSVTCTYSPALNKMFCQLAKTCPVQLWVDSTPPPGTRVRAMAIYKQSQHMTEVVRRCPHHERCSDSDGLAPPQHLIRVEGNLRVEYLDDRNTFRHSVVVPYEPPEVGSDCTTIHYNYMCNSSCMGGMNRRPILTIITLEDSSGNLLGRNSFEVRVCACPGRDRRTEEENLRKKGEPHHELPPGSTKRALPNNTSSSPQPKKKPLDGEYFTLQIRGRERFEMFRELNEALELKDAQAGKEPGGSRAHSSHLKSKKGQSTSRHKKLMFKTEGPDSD

With `Cc1cc(-c2ccc(N)c(C)c2)ccc1N`, the result in [1], in [2], in experiment [3], in [4], in [5] and in [6] was inactive. Besides, the compound was classed as inactive in [7], in experiment [8], in [9], in [10], in experiment [11] and in experiment [12]. The compound was called inactive in [13], in experiment [14] and in experiment [15].

As to `Nc1ccc(-c2ccc(N)cc2)cc1`, the result in experiment [1], in experiment [2], in experiment [3], in [4], in experiment [5] and in experiment [6] was inactive. Besides, the compound was called inactive in experiment [7], in [8], in [16], in [9], in experiment [11] and in experiment [13]. The outcome in experiment [14] and in experiment [15] was inactive.

Take `ClC1=C(Cl)[C@]2(Cl)[C@@H]3[C@@H]4C[C@@H]([C@H]5O[C@@H]45)[C@@H]3[C@@]1(Cl)C2(Cl)Cl`: the result in experiment [17], in experiment [1], in [18], in experiment [2], in experiment [3] and in [4] was inactive. In addition, the call in [5], in experiment [7], in [8], in experiment [9], in experiment [11] and in [14] was inactive.

On to `ClC1=C(Cl)[C@]2(Cl)[C@@H]3[C@@H](Cl)[C@H]4O[C@H]4[C@@H]3C1(Cl)C2(Cl)Cl`, for which the result in [17], in experiment [1], in [2], in experiment [3], in experiment [4] and in [5] was inactive. Moreover, the result in experiment [6], in experiment [7], in experiment [8], in experiment [9], in [13] and in experiment [15] was inactive. For the same compound, in experiment [18], the AC50 was 72.3 µM (active).

For `COS(=O)(=O)OC`, the compound was classed as inactive in experiment [1], in [2], in [3], in experiment [19], in [4] and in [5]. In addition, the result in [6], in experiment [7], in experiment [8], in [9], in [12] and in [13] was inactive. Besides, the compound was called inactive in experiment [20], in experiment [14] and in experiment [15].

For `CCC(C)c1cc([N+](=O)[O-])cc([N+](=O)[O-])c1O` (stereo not drawn), the compound was called inactive in experiment [1], in [3], in [4], in [5], in experiment [6] and in experiment [7]. Also, the call in experiment [8], in [9], in experiment [10], in experiment [11], in experiment [12] and in experiment [13] was inactive. The outcome in experiment [14] and in [15] was inactive. Further, the AC50 in [2] is 0.462 µM (active).

Regarding `NS(=O)(=O)C(F)(F)C(F)(F)C(F)(F)C(F)(F)C(F)(F)C(F)(F)C(F)(F)C(F)(F)F`, the AC50 in experiment [17] was 82.3 µM (active); in experiment [1], 46.1 µM (active); in [2], 24.9 µM (active); in experiment [11] it was 4.88 µM (active). The result in experiment [3], in experiment [19], in experiment [4], in [5], in experiment [6] and in experiment [7] was inactive. Also, the compound was classed as inactive in experiment [8], in [9], in experiment [12], in [13] and in experiment [15].

With `Cc1cccc([N+](=O)[O-])c1`, the outcome in experiment [17], in [1], in experiment [2], in experiment [3], in [4] and in experiment [5] was inactive. The compound was classed as inactive in [6], in experiment [7], in [8], in experiment [9], in experiment [11] and in experiment [12]. For the same compound, the call in experiment [14] and in experiment [15] was inactive.
